# Assay outcomes deposited in PubChem BioAssay by National Center for Advancing Translational Sciences (NCATS).
# DRD3 agonist = qHTS of D3 Dopamine Receptor Agonist: qHTS. D(3) dopamine receptor (Homo sapiens), P35462. D3R DiscoveRx beta-arrestin cells, luminescence, 90 min. max activation, %. 410,000 compounds, 0.58% hits. AID 652048, 2013; in the data active means max activation above about 30%; further: 0% is about no effect
#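 Agonist-mode cell screen: cells plated at 1500/well and incubated overnight at 37 °C, then exposed to library compounds for 90 min at 37 °C. Detection reagent was added for 30–60 min at room temperature, and luminescence was read.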
# a7 integrin act = qHTS for Activators of Integrin-Mediated Alleviation for Muscular Dystrophy; alpha7betagal myoblasts, beta-gal FDG fluorescence, 48 h; Potency, µM (series often up to 38.3 µM), inactives show at the highest dose activation, actives largely listed as activators; 350,000 compounds, 0.064% hits; AID 624291, 2012;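 further: potency means the concentration at half of the fitted maximal effect; 100% = response of the positive control SU9516; nearly all actives have a fitted effect of over 60% in size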
#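 Alpha7betagal+/- myoblasts (passage 13) were plated 16-24 hr, then exposed to compounds (1:260 dilution of DMSO stock) for 48 hours at 37C. After MPER lysis, β-galactosidase reporter activity was read as FDG fluorescence (ex 480/em 540) after 30 minutes.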
# DRD3 antagonist = qHTS of D3 Dopamine Receptor Antagonist: qHTS; AID 652054, 2013; D(3) dopamine receptor (Homo sapiens), P35462; max response, negative = inhibition, %; D3R cells, DiscoveRx beta-arrestin luminescence, antagonist mode; stronger effect = lower value; 360,000 compounds, 2.5% hits; in the data active means max response below about -50%; inconclusive means no clear call, values can overlap the other calls; further: on the % scale 0 is the no-effect control and ±100 the full control effect
#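 Cells plated overnight at 1500 cells/well, then exposed to library compounds with dopamine controls for 90 minutes at 37 degrees C. DiscoveRx reagent added for 30–60 minutes at room temperature; luminescence read, quantitative HTS format.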
# IDH1 R132H inh = qHTS for Inhibitors of mutant isocitrate dehydrogenase 1 (IDH1): qHTS; Isocitrate dehydrogenase [NADP] cytoplasmic (Homo sapiens), O75874; IDH1-R132H enzyme, NADPH consumption, diaphorase/resazurin fluorescence; Potency, µM (top dose mostly 76.6 µM), for the others: at the highest dose activity change, negative = inhibition, most hits filed as inhibitors; 390,000 compounds, 0.093% hits; further: potency means the concentration at half of the fitted maximal effect; on the % scale 0 is the no-effect control and ±100 the full control effect; nearly all actives have a fitted effect of over 65% in size
# Target sequence (O75874 whole entry R132H, stated change not applied): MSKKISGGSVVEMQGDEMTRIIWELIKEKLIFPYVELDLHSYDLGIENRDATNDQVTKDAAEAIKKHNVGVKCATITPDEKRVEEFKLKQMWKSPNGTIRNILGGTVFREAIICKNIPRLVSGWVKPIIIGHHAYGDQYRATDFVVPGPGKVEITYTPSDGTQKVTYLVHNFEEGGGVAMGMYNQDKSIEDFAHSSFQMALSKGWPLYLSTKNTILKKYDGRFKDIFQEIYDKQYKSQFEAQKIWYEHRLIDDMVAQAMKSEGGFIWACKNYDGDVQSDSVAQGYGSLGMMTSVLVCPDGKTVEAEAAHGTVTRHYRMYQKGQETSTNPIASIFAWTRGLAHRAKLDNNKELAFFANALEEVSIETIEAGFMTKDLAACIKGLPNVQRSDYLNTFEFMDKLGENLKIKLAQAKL
#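 IDH1-R132H (0.5 ug/mL) preincubated 30 min with compound, then NADPH (0.016 mM) and alpha-KG (2 mM) added; 80 min at RT, pH 7.5. Remaining NADPH coupled via diaphorase/resazurin to fluorescence (540/590 nm); concentration-response curves normalized to no-enzyme control.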
# B2AR arrestin = qHTS assay of beta-arrestin-biased ligands of beta2-adrenergic receptor | Beta-2 adrenergic receptor (Homo sapiens), P07550 | beta-arrestin recruitment to beta2AR, cell-based reporter | Potency, µM (series often up to 46.1 µM), for inactives: at the highest dose activation, hits mostly activators | 330,000 compounds, 0.02% hits;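 further: potency means the concentration at half of the fitted maximal effect; 0% = DMSO controls and full agonism = EC100 isoproterenol or metaproterenol; nearly all actives have a fitted effect of over 65% in size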
# Numbers without * were called inactive; u = inconclusive; x = no result shown; ! = a repeat was not active; [ ] = dose if it differs, or a comment. In the library only some 2.9% were active in any assay of this set; here they are far more common. Unless noted, the call rests on the fitted dose curve; in most records, active means well fitted curve in the direction sought with a large enough effect; inconclusive means small, poorly fitted or top-dose-only effect, or another doubt; inactive means no such curve, though single readings can be large; an effect the other way counts as inactive or inconclusive.
SMILES,DRD3 agonist,a7 integrin act,DRD3 antagonist,IDH1 R132H inh,B2AR arrestin
CN1CCN(Cc2cccc(Oc3ccc(Cl)cc3)c2)CC1,-35,0%,-52*,-2%,-1%
COc1ccc(CCN2CCC(CN3C(=S)NC[C@@H]3CC(C)C)CC2)cc1OC,-40,41%,u,3%,x
COc1cccc(CNC(=O)CCCn2nc(C)c3sc4ccccc4c3c2=O)c1,11,x,x,0%,x
O=C(NCCCN1CCN(c2ccccc2F)CC1)C1CCCN(S(=O)(=O)c2cnc[nH]2)C1 (configuration not stated),6,-12%,-71*,1%,0%
Cc1ccc(-n2c(SCC(=O)NCc3ccco3)nc3c([nH]c4ccccc43)c2=O)cc1,0,-22%,-50*,-17%,3%
CCN1CCN(Cc2ccc(NC(=O)Nc3ccccc3OC)cc2)CC1,-23,15%,-72*,-2%,0%
Cc1nc2c(OCCOc3ccccc3)cccn2c1N(C)C(=O)CCC1CCCC1,0,x,8,x,x
COc1ccc(C(CNC(=O)c2cccc(S(=O)(=O)Nc3ccc(F)cc3)c2)N2CCCCC2)cc1 (configuration not stated),-24,0%,-72*,-10%,x
CN1CCCC(CN2c3ccccc3Sc3ccccc32)C1 (configuration not stated),-43,x,3,1%,0%
CCN(CC)CCC(C)OC(c1ccccc1)c1ccccc1 (configuration not stated),-4,-59%,-53*,13%,-1%
CC(OC(=O)C1=COCCO1)C(=O)NC1CCCC(C)C1C (configuration not stated),-13,-10%,u,4%,x
C#CCN(C[C@@H]1[C@@H](OC(=O)NCCCCCC)[C@@H](OC(=O)NCCCCCC)Cn2c(=O)ccc(=O)n21)S(=O)(=O)c1ccc(C)cc1,2,-64%,-23,0%,x
CC(=O)/C(C=Nc1noc(C)c1Br)=C(\C)O,2,27%,17,1%,-1%
CC1CCN(c2ccc(-c3cccc(NS(=O)(=O)c4ccc(F)cc4F)c3)nn2)CC1,7,x,x,9%,x
CCN(CC)CC#CCC(C)(c1ccccc1)c1ccccc1,-54,0%,-55*,0%,-3%
COc1ccccc1NC(=O)CSc1nc2c(oc3ccccc32)c(=O)n1C,31*,15%,67,2%,0%
CC1CCN(CCCCOc2cccc(Br)c2)CC1,-32,-41%,u,4%,0%
Cc1ccc(NC(=O)C2CCC(CNS(=O)(=O)c3cccs3)CC2)cc1C (configuration not stated),4,x,x,-10%,x
O=C(CSc1nccn1Cc1ccc(Cl)cc1)Nc1ccc2c(c1)OCCO2,-3,x,x,-19%,x
CN1CCc2nc(SCC(=O)Nc3ccc(Cl)cc3)c(C#N)cc2C1,-25,-10%,-60*,2%,x
O=C(NCCN1CCN(c2ccccc2F)CC1)C1CC(=O)N(C2CCCC2)C1 (configuration not stated),-9,14%,-66*,-4%,0%
CC1CCN(S(=O)(=O)c2ccc3c(c2)N(CC(=O)NCCCN2CCCC(C)C2)C(=O)CO3)CC1 (configuration not stated),-18,-28%,-89*,1%,0%
CS(=O)(=O)N(CC(=O)N/N=C/c1cccc2c1OCCO2)c1ccccc1Br,2,23%,-3,3%,-1%
Cc1cccc(C)c1NC(=O)C1=C(O)c2ccccc2N(C)S1(=O)=O,6,0%,-52*,0%,0%
O=C1CC(c2ccc(S(=O)(=O)NCc3ccccc3)cc2)CN1 (configuration not stated),1,-15%,-16,-10%,-1%
SMILES,DRD3 agonist,a7 integrin act,DRD3 antagonist,IDH1 R132H inh,B2AR arrestin
CC1CCC(C(C)C)C(OC(=O)Cn2c(-c3ccc(Br)cc3)[n+](C)c3ccccc32)C1 (configuration not stated),-8,-68%,-67*!,5%,0%
CC(=NNC(=S)Nc1ccccc1)c1ccccn1,1,-62%,49,12%,x
Cc1cccc(C(=O)N2CCc3cc(CNS(=O)(=O)c4ccc(F)c(Cl)c4)ccc32)c1,4,x,x,-14%,x
COc1ccc(S(=O)(=O)N2CCN(C(=O)c3ccc([N+](=O)[O-])o3)CC2)cc1,2,-68%,0,6%,0%
O=C(O)c1ccc(Nc2ccc([N+](=O)[O-])c3nonc23)cc1,-18,9%,-77*,-9%,0%
COc1ccc(NC(=O)CSc2nncn3c2cc2occc23)c(OC)c1,-19,x,x,5%,x
Cc1ccsc1/C=N/NC(=O)Cn1nc(C)c([N+](=O)[O-])c1C,-5,u,-11,12%,-1%
Cc1ccc(CN2C(=O)C(C)Nc3ncnc(N4CCN(c5ccccn5)CC4)c32)cc1 (configuration not stated),-54,-12%,-132*,3%,-1%
COc1cccc(CN2C(=O)N(c3ccc(C)cc3)C(=O)C2CC(=O)Nc2cc(OC)cc(OC)c2)c1 (configuration not stated),3,x,x,10%,x
O=c1ccc2ccccc2n1Cc1cccc(F)c1,4,-11%,-8,-2%,0%
CCCCn1nc2cc(C(=O)NCC34CC5CC(CC(C5)C3)C4)ccc2c1OCC,-32,-21%,-79*,4%,0%
CN(C)S(=O)(=O)c1cccc(C(=O)NCC(=O)NC2CCN(Cc3ccccc3)CC2)c1,-20,-6%,-8,-2%,1%
CC(C)Cc1nn2c(=O)cc(COC(=O)c3cccc(NC(=O)CCc4ccccc4)c3)nc2s1,-11,x,x,-6%,x
COc1cc(NC(=O)c2cccnc2)c(OC)cc1NC(=O)c1ccc(Br)cc1,121*,-1%,18,1%,0%
CCOC(=O)c1cnn(-c2ccc(OC)cc2)c1C1CCN(C(=O)OC(C)(C)C)CC1,3,x,x,16%,x
Cc1ccc(C(=O)CN2/C(=C(\O)c3ccccc3)C(=O)c3ccccc3S2(=O)=O)c(C)c1,-4,-14%,-50*,-6%,0%
COc1ccc(NC(=O)C(NC(=O)/C=C\c2ccc3c(c2)OCO3)c2ccccc2)cc1 (configuration not stated),-29,x,x,24%,x
